Source: PubChem (National Center for Advancing Translational Sciences (NCATS))
TDP1 cell CPT: qHTS for Inhibitors of human tyrosyl-DNA phosphodiesterase 1 (TDP1): qHTS in cells in presence of CPT | chicken DT40 Tdp1-/-;hTDP1 cells + 20 nM CPT, ATP luminescence, 48 h | Potency, µM (top dose mostly 46.2 µM), actives largely listed as inhibitors | 420,000 compounds, 12% hits; further: nearly all actives have a fitted effect of over 55% in size
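Chicken DT40 Tdp1-/- cells stably complemented with human TDP1 were seeded at 400 cells/well in medium containing 20 nM camptothecin, exposed to pin-transferred compounds, and grown at 37 °C for at least 48 hr. Viability was read as ATP luminescence.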
TDP1 block: qHTS Assay for Inhibitors of Tyrosyl-DNA Phosphodiesterase (TDP1). Tyrosyl-DNA phosphodiesterase 1 (Homo sapiens), Q9NUW8. recombinant TDP1, AlphaScreen DNA substrate cleavage. Potency, µM (top dose mostly 130 µM), hits mostly inhibitors. 350,000 compounds, 0.28% hits. AID 485290, 2010; further: nearly all actives have a fitted effect of over 40% in size
Target sequence (Q9NUW8 whole entry, looked up): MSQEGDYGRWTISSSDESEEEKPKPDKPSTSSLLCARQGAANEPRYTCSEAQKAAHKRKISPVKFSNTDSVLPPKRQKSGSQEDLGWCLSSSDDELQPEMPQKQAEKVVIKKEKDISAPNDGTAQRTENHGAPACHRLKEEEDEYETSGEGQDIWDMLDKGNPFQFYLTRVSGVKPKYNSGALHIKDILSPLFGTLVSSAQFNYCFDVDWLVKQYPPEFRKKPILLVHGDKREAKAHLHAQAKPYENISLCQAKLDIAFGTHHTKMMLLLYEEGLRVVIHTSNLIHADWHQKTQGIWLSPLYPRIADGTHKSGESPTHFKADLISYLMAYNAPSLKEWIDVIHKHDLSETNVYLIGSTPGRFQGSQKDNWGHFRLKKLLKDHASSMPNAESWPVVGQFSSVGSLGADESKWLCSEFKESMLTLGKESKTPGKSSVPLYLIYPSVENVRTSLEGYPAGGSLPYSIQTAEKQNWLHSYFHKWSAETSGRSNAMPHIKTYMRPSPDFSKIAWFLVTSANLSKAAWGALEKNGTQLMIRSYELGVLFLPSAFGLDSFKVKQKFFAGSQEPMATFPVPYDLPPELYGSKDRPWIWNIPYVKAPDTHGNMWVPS
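Recombinant E. coli-expressed Tdp1 (1 nM) preincubated with compound 15 min at RT, then 5'-biotin/3'-phosphotyrosine-FITC DNA substrate (15 nM) added for 5 min. AlphaScreen beads (10 ug/ml) added, 10 min RT; tyrosine-FITC cleavage read as signal loss.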
TDP1 cell noCPT: qHTS for Inhibitors of human tyrosyl-DNA phosphodiesterase 1 (TDP1): qHTS in cells in absence of CPT | DT40 Tdp1-/- hTDP1 cells, no CPT, ATP luminescence, 48 h | Potency, µM (highest dose often 46.2 µM), hits mostly inhibitors | 420,000 compounds, 15% hits | AID 686978, 2013; further: nearly all actives have a fitted effect of over 55% in size
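Growth of hTDP1-complemented DT40 Tdp1-knockout cells is measured by ATP luminescence after at least 48 hr compound exposure at 37 °C, with DMSO substituting for the 20 nM CPT used in the parallel screen.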
ClpP mod: qHTS Assay for Activators of ClpP; Potency, µM (titrated, usually from 57.5 µM); purified B. subtilis ClpP, FRET peptide cleavage, 20 min; 340,000 compounds, 1.9% hits; AID 651965, 2013; active means well fitted falling curve with a large enough effect; inconclusive means small, poorly fitted or top-dose-only effect; inactive means no such curve, though single readings can be large or run the other way; further: the source files actives as falling curves though it sought activators and does not explain the sign; nearly all actives have a fitted effect of over 65% in size
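ClpP 10 microg/mL final, pH 8 Tris/KCl buffer with BSA, glycerol, Tween-20; compound pinned in; FRET-FV substrate; RT 20 min; Ex320/Em430; ΔFRET vs ADEP 5.8 microM, DMSO, no enzyme.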
Hits are given with their value; n = inactive; u = inconclusive; x = no result given; [ ] = another dose, or the depositor's remark. The list is not random: actives were taken first. Their share in the collection is about 17%. Unless noted, the call rests on the fitted dose curve; in most records, active means well fitted curve in the direction sought with a large enough effect; inconclusive means small, poorly fitted or top-dose-only effect, or another doubt; inactive means no such curve, though single readings can be large; an effect the other way counts as inactive or inconclusive.

SMILES	TDP1 cell CPT	TDP1 block	TDP1 cell noCPT	ClpP mod
O=C(/C=C/c1cccs1)Nc1nccs1	n	n	n	n
COc1ccc(NC(=O)CN(C)C(=O)/C=C/c2ccc(OCc3ccccc3)cc2)cc1	n	x	u	28.2µM
COC(=O)c1ccc(C(NC(=O)OCc2ccccc2)/C(=C/[C@@H](C)C(=O)NCc2ccccc2)c2cccnc2)cc1 (some centres undefined)	x	n	x	x
Cc1ccc(CNCC(O)(c2ccccc2)c2ccc(F)cc2)cc1 (centres undefined)	u	n	20.6µM	n
CCOC(=O)c1cn(CC)c2cc(N3CCOCC3)c(F)cc2c1=O	n	n	u	32µM
CN(Cc1ccccc1)N=Nc1ccccc1	n	x	u	n
COCCN=C1NN=C(c2ccc(C)c([N+](=O)[O-])c2)CS1	u	n	u	n
O=C(/C=C/c1ccccc1)Oc1cccc2cccnc12	u	n	8.2µM	n
CN(Cc1ccccc1)C(=O)c1[nH]cnc1C(=O)N[C@@H](CCCCNC(=O)OC(C)(C)C)C(=O)OC(C)(C)C	16µM	n	u	n
Cc1nc2cc(C(F)(F)F)ccc2n1C1CCN(CC(=O)NC(C)(C)C)CC1	18µM	n	u	n
C=CCn1c(SCc2ccc(C#N)cc2)nnc1-c1ccc(C)cc1	u	n	16µM	n
CCOC(=O)c1cnc(-n2nc(C)cc2C)nc1NC1CCCC1	1.3µM	x	1.3µM	x
COC(=O)CC1C(=O)NCCN1C(=O)c1cc([N+](=O)[O-])ccc1Cl (centres undefined)	n	n	n	n
COc1ccc(/C=C/c2cc(=O)c3cc(Cl)ccc3o2)cc1	u	n	20.6µM	n
COc1ccccc1OCCCSc1nc(-c2ccc(C(C)(C)C)cc2)nc2cc(=O)[nH]n12	n	n	u	n
Cc1onc(-c2ccccc2Cl)c1C(=O)OCn1nnc2ccccc2c1=O	18µM	n	16µM	n
COc1ccc(S(=O)(=O)c2c(SC)nn(CC(=O)Nc3cccc(C)c3C)c2N)cc1	n	n	u	n
COc1ccc(-c2noc(CCC(=O)NCc3ccc(OC)cc3OC)n2)cc1	u	n	16.4µM	n
COc1cc(CN2CCCC(CO)(Cc3ccccc3C)C2)cc2c1OCO2 (centres undefined)	15µM	n	u	n
COc1ccc(CN2CCN(C(=O)CCC(=O)Nc3nnc(CC(C)C)s3)CC2)cc1F	3.26µM	n	4.61µM	n
Cc1nc2sc(C(=O)N(C)c3ccccc3)c(NC(=O)c3ccccc3Cl)c2c(C)c1C	u	n	u	n
Cc1ccc(-c2csc3ncnc(SCC(=O)c4ccc5c(c4)OCCO5)c23)cc1	u	n	u	n
COc1cccc(NS(=O)(=O)c2c(C(=O)N3CCCCCC3)c(C)n(C)c2C)c1	n	n	n	n
Cc1cccnc1NC(=O)c1ccc(OCC2CCCO2)cc1 (centres undefined)	n	n	n	n
COCCCn1c(=O)c2sccc2n(Cc2cc(C(=O)OC)ccc2OC)c1=O	n	n	n	n
SMILES	TDP1 cell CPT	TDP1 block	TDP1 cell noCPT	ClpP mod
CC(C)(C)OC(=O)N1C(=O)[C@](OC(=O)c2ccccc2)(c2ccc(F)cc2)c2ccccc21	u	x	u	n
CCn1c2ccccc2c2cc(NC(=O)C(C)C)ccc21	u	n	26µM	n
COc1ccc2oc(C(=O)N3CCN(C/C=C/c4ccccc4)CC3)c(C)c2c1	n	n	n	n
CCc1cc2c(=O)c(-c3cnn(-c4ccccc4)c3)c(C)oc2c(CN2CCCCC2)c1O	u	n	25.9µM	28.2µM
CC1(C(=O)NS(=O)(=O)c2cccc(Cl)c2)CCN1C(=O)C1CCCCC1 (centres undefined)	n	x	n	n
Cc1cc(C)cc(OCC(=O)N(Cc2cccs2)c2ccc(Cl)cc2)c1	u	n	u	n
CCN(Cc1cccc(OC)c1)CC1CCCN(CCc2cccc(OC)c2)C1 (centres undefined)	15µM	x	u	n
COc1ccccc1CCNC(=O)c1cnn2c(C(F)F)cc(C)nc12	21µM	n	23µM	n
CCN1C(=O)[C@H]2[C@@H](c3ccc(C)cc3)N[C@]3(CCCN(Cc4ccc(Cl)cc4)C3=O)[C@H]2C1=O	u	x	21µM	n
COc1ccc(NC(=O)CN(C)Cc2c(F)cccc2Cl)cc1S(=O)(=O)N1CCCCC1	n	n	n	x
COc1ccc(C(=O)/C=C/c2cc(OC)c(O)c(OC)c2)c(F)c1	u	n	16µM	n
CCOc1ncccc1C(=O)N1CCN(Cc2ccc3c(c2)OCO3)CC1	n	n	n	n
CN(C)CCCN(C(=O)c1ccc(S(=O)(=O)N2CCc3ccccc3C2)cc1)c1nc2c(F)cccc2s1	u	n	u	n
C[C@H](NC(=O)c1[nH]cnc1C(=O)Nc1cccc(Cl)c1)c1ccccc1	u	n	16µM	n
O=C(/C=C/c1ccc(Cl)cc1Cl)Nc1cccc(S(=O)(=O)NC2=NCCC2)c1	16.4µM	n	u	n
C=CCC(C)(O)c1ccc(OC)cc1 (centres undefined)	x	n	x	x
CCN1C(=O)C(O)(CC(=O)/C=C/C=C/c2ccccc2)c2ccccc21 (centres undefined)	23µM	n	u	n
O=C(CCl)Nc1c(C(=O)Nc2ccc3c(c2)OCCO3)oc2ccccc12	5.2µM	u	10µM	n
C[C@H]1C=C(C(=O)N2CCN(Cc3ccc4c(c3)OCO4)CC2)O[C@@H](OCc2ccc(CO)cc2)C1	n	n	n	n
Cc1nnc(NC(=O)CSCc2cc(=O)c3ccccc3[nH]2)s1	n	39.8µM	n	n
Nc1ccccc1C(=O)NCCCN1CCOCC1	n	x	n	n
CC(=O)[C@@H]1CC[C@@H]2[C@@H]3C[C@H](C)C4=CC(=O)CC[C@@]4(C)[C@H]3[C@H](O)C[C@]21C	x	n[21 µM]	x	x
CCOC(=O)c1cnc(-n2nc(C)cc2C)nc1NCCc1ccccc1	6.51µM	n	5.17µM	n
Cc1ccc(N2CC(NC(=O)c3ccco3)CC2=O)cc1 (centres undefined)	n	n	n	n
O=C(CSc1nccn(-c2ccc3c(c2)OCCO3)c1=O)Nc1ccccc1	u	x	u	n
CCOc1ccc(/C=N/NC(=S)NC2CC3CC2C2C=CCC32)cc1 (centres undefined)	16µM	n	16µM	x
Cc1cnc(CNc2ncncc2-c2ccccc2C)cn1	n	x	u	x
O=[N+]([O-])c1ccc(-c2nc(-c3cccs3)c(-c3cccs3)[nH]2)cc1	12µM	n	12µM	n
